In all, about 350,000 compounds went through this assay and about 2,300 (0.66%) were called active. Many of the other results were omitted from the sample, so actives are more common in it than they were. Unmarked numbers belong to inactive results.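 The calls were made as follows: active = mean inhibition of at least 50% after viability correction, with every replicate also passing that limit; inconclusive = mean reaches 50% but only one of two replicates passes; inactive = the rest.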
Assay: blockers of EWS/Fli transcriptional output – A673 cells, NR0B1 luciferase, luminescence, MLPCN library, primary screen (AID 651661);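 also: firefly luciferase signal divided by Alamar Blue viability fluorescence both relative to DMSO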
Conditions: A673 NR0B1-luciferase reporter, viability-normalised; at 12.6 µM; hits give high values

SMILES	inhibition
CC(=O)Nc1ccc2nc(NC(=O)CS(=O)(=O)c3ccc(F)cc3)sc2c1	-3.37%
O=C(C1CCOCC1)N1C[C@H]2[C@@H](c3ccccc31)[C@@H](CO)N2Cc1ccccc1	2.37%
CCCn1nc(C(=O)Nc2ccc3nc(C)sc3c2)c2ccccc2c1=O	-12%
O=c1oc2ccccc2cc1-c1cn(-c2ccccc2)c(=S)[nH]1	67.6% (active)
O=C(Nc1ccc(Cl)cc1)C1Cc2c(-c3ccc4c(c3)OCO4)ccnc2O1 (centres undefined)	8.69%
COc1cc(SC)ccc1C(=O)NNC(=O)C1COc2ccccc2O1 (centres undefined)	-2.85%
Cc1cccc(CNS(=O)(=O)c2ccc(-c3cnc(C4CC4)o3)cc2)c1	-1.32%
COc1ccc(-c2csc3ncnc(N4CCN(S(=O)(=O)c5ccccc5C#N)CC4)c23)cc1	22.1%
COc1ccccc1-c1ccc2n(c1=O)C[C@@H]1[C@@H](CO)[C@H](C(=O)NCc3ccccc3Cl)N[C@H]21	-17.8%
CO[C@H]1CN(C)C(=O)c2cc(NS(=O)(=O)c3ccccc3)ccc2OC[C@H](C)N(C(=O)NC(C)C)C[C@@H]1C	-7.63%
CCCC#Cc1ccc([C@H]2[C@H](CO)N3C(=O)CN(C(=O)c4ccc(F)cc4)C[C@@H]23)cc1	-7.03%
COc1ccc(-c2nc3c(s2)CCc2onc(-c4ccc(OC)cc4)c2-3)cc1	65.6% (active)
Brc1ccc2ncnc(NCc3cccnc3)c2c1	-8.78%
CC(C)C#Cc1ccc([C@H]2[C@@H](C#N)N(C(=O)CN(C)C)[C@H]2CO)cc1	2.38%
CO[C@H]1CN(C)C(=O)c2cc(NC(=O)C3CC3)ccc2OC[C@@H](C)N(CCc2ccccc2)C[C@H]1C	-1.43%
COc1ccc2c3c(n(C)c2c1)[C@H](CO)N(CC1CCOCC1)CC31CCN(C(C)=O)CC1	0.574%
CCCC(=O)Nc1nc2ccc(NC(=O)c3c(F)c(F)c(OC)c(F)c3F)cc2s1	57.7% (active)
CC(C)CC#Cc1ccc2c(c1)O[C@H](CN(C)Cc1ccccc1F)[C@@H](C)CN([C@@H](C)CO)S2(=O)=O	-16.5%
CO[C@H]1CN(C)C(=O)c2ccc(NC(C)=O)cc2OC[C@H](C)N(C(=O)Cc2ccccn2)C[C@@H]1C	-1.41%
Cc1cccc(NC(=O)c2nc(S(=O)(=O)Cc3ccccc3)ncc2Cl)c1	56.5% (active)

SMILES	inhibition
Cc1ccc(S(=O)(=O)N(C)C[C@@H]2Oc3ccc(NS(=O)(=O)c4ccc(F)cc4)cc3CC(=O)N([C@@H](C)CO)C[C@H]2C)cc1	-0.853%
O=C(Nc1cc(F)ccc1F)N1CCCCN2[C@H](CO)[C@@H](c3ccc(-c4cccnc4)cc3)[C@@H]2C1	-2.34%
Cc1ccc(C)c(S(=O)(=O)N2CCN(C(=O)Nc3ccccc3)CC2)c1	1.58%
CCC(=O)N1CC2(CN(Cc3ccc(Cl)cc3)C2)c2c([nH]c3cc(OC)ccc23)[C@@H]1CO	-10.6%
C[C@@H]1CN([C@@H](C)CO)C(=O)Cc2cc(NC(=O)CCCN(C)C)ccc2O[C@@H]1CN(C)Cc1ccc(-c2ccccc2)cc1	17.3%
CCC(=O)N(C)C[C@H]1Oc2cc(-c3ccccc3F)ccc2S(=O)(=O)N([C@H](C)CO)C[C@@H]1C	1.15%
Nc1c(C(=O)NCc2ccccc2)nnn1Cc1cccc(Cl)c1	53% (active)
CO[C@@H]1CN(C)C(=O)c2cc(NC(=O)Nc3ccccc3F)ccc2OC[C@H](C)NC[C@H]1C	-10.4%
S=C(NCc1ccc2c(c1)OCO2)NCc1ccco1	-23.2%
C[C@H]1CN([C@@H](C)CO)C(=O)c2cc(/C=C/c3ccccc3)cnc2O[C@@H]1CN(C)C(=O)NC1CCCCC1	-13.4%
CN(C)C(=O)[C@@H]1[C@@H](CO)[C@@H]2Cn3c(ccc(-c4ccncc4)c3=O)[C@H]1N2C(=O)NC1CCCC1	-5.42%
COC(=O)c1cc(C(=O)N(Cc2ccccc2)c2ccccn2)cc([N+](=O)[O-])c1	7.71%
COc1ccc(CNS(=O)(=O)c2ccc(-c3cnc(C4CC4)o3)cc2)cc1	4.87%
C[C@@H]1CN([C@@H](C)CO)S(=O)(=O)c2ccc(C#Cc3ccccc3)cc2O[C@@H]1CN(C)C(=O)Nc1ccccc1	11%
C[C@H](CO)N1C[C@H](C)[C@@H](CN(C)S(=O)(=O)c2ccc([N+](=O)[O-])cc2)OCc2ccccc2-c2c(n(C)c3ccccc23)C1=O	14.6%
COc1ccc(-c2nc3ccc(Br)cn3c2Cc2ccc(C)cc2)cc1OC	-33.3%
CN1CCN(CCCCOc2ccccc2-c2ccccc2)CC1	-2.32%
O=C(Nc1ccc(F)cc1)N1CCCCN2[C@H](CO)[C@H](c3ccc(C#Cc4ccccc4)cc3)[C@H]2C1	84.6% (active)
O=C(Nc1ccc(F)cc1)c1ccc(S(=O)(=O)NCc2cccnc2)cc1	14.9%
Cc1cccc(N(C)C(=O)c2cc3c(=O)[nH]c4ccc(C)cc4c3s2)c1	65% (active)

SMILES	inhibition
Cc1ccc(S(=O)(=O)Nc2ccc3c(c2)C(=O)N([C@H](C)CO)C[C@H](C)[C@H](CN(C)Cc2ccc(C(=O)Nc4ccccc4N)cc2)OCCCC[C@@H](C)O3)cc1	8.6%
CCC(=O)Nc1ccc2c(c1)C(=O)N(C)[C@H]1CC[C@H](CC(=O)NC3Cc4ccccc4C3)O[C@H]1CO2	4.71%
C[C@@H]1CCCCO[C@@H](CN(C)Cc2ccc3c(c2)OCO3)[C@@H](C)CN([C@@H](C)CO)C(=O)c2cc(NC(=O)Nc3ccccc3)ccc2O1	-8.42%
CC(=O)N(C)C[C@H]1Oc2ncc(C#Cc3ccccn3)cc2C(=O)N([C@H](C)CO)C[C@@H]1C	1.56%
C[C@@H]1CCCCO[C@@H](CN(C)C(=O)NC2CCCCC2)[C@@H](C)CN([C@H](C)CO)C(=O)c2cc(NC(=O)CCCCCC(=O)Nc3ccccc3N)ccc2O1	-0.378%
COCC(=O)Nc1ccc2c(c1)C(=O)N(C)[C@@H]1CC[C@H](CC(=O)NCCc3ccccc3)O[C@@H]1CO2	6.92%
C[C@H](CO)N1C[C@H](C)[C@@H](CN(C)C(=O)NC2CCCCC2)Oc2c(NC(=O)Nc3ccc(F)cc3)cccc2C1=O	4.64%
O=C1/C(=C\c2ccc([N+](=O)[O-])cc2)CS(=O)(=O)C/C1=C/c1ccc([N+](=O)[O-])cc1	74.9% (active)
COc1ccc(C#Cc2ccc([C@H]3[C@@H](CO)N4CCCCN(C(=O)Nc5ccccc5)C[C@H]34)cc2)cc1	17.2%
COCC(=O)Nc1ccc2c(c1)C(=O)N(C)C[C@H](OC)[C@@H](C)CN(CCc1ccccc1)[C@@H](C)CO2	2.64%
CN1C(=O)c2cc(NC(=O)C3CC3)ccc2OC[C@@H]2O[C@H](CC(=O)NCC3CCCCC3)CC[C@@H]21	6.23%
C[C@H](O)C#Cc1ccc2c(c1)O[C@H](CN(C)C(=O)C1CCCCC1)[C@@H](C)CN([C@H](C)CO)S2(=O)=O	2.27%
N#C[C@@H]1[C@@H](c2ccc(C#Cc3cccc(F)c3)cc2)[C@@H](CO)N1C(=O)C1CCC1	-10%
CN(C)C(=O)[C@@H]1[C@@H](CO)[C@@H]2Cn3c(ccc(C4=CCCC4)c3=O)[C@H]1N2Cc1ccccn1	-3.42%
O=C(NC1CCCC1)N1CC(=O)N2[C@H](C1)[C@H](c1ccc(/C=C/c3ccccc3)cc1)[C@@H]2CO	3.76%
COc1ccc(CN(C)C[C@@H]2OCCCC[C@@H](C)Oc3ccc(NC(=O)Nc4ccc(C(F)(F)F)cc4)cc3C(=O)N([C@H](C)CO)C[C@H]2C)cc1	53.9% (active)
CCn1c(C)c(C)c2cc(C(=O)N3CCN(c4cccc(C)c4C)CC3)ccc21	5.16%
COc1ccc(Nc2ncnc3ccc(Br)cc23)c(OC)c1	72.3% (active)
N#CCSc1nc(-c2ccccc2)nc2ccc(F)cc12	19.1%
